DAX1 inh-1: DAX1 (NR0B1) inhibition, primary screen; HEK293T StAR-luciferase reporter, SF-1/DAX-1 repression relief; inhibition, % at 6.8 µM; 370,000 compounds, 1.1% hits;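 active = inhibition above the mean over all tested compounds plus 3 SD, cut at about 3.6% in these data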;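 also: 0% = DAX-1 cells with DMSO and 100% = cells lacking DAX-1 with DMSO; higher inhibition means more luminescence from relief of DAX-1 repression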
ssDAF12 agonist: activates DAF-12 receptor from parasite S. stercoralis. HEK293 ssDAF-12/GRIP1 lit1-tk-luc reporter, luminescence; % of 3 µM dafachronic acid response. activation, % at 6.8 µM. 370,000 compounds, 1% hits. AID 652126;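 active = activation above the mean over all tested compounds plus 3 SD, cut at about 0.9% in these data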;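 also: 0% = DMSO-only wells and 100% = 3 µM delta7-dafachronic acid wells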
hgDAF12 agonist: hgDAF-12 agonism, primary luciferase screen; HEK293 GAL4-hgDAF12 UAS-luciferase reporter, agonist luminescence; normalized to butyrate control; activation, % at 6.8 µM; 370,000 compounds, 1.8% hits;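 active = activation above a cutoff set at the mean of all screened compounds plus 3 SD, cut at about 10% in these data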;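 also: 0% = DMSO wells and 100% = sodium butyrate wells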
AHR activator: activators of human aryl hydrocarbon receptor; P35869; AHR-responsive luciferase reporter cells, luminescence; 320,000 compounds, 2.5% hits; activation, % at 5 µM; in the data active = activation above about 47%;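 also: 0% = vehicle wells and 100% = reference agonist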
DAX1 inh-2: inhibitors of human orphan nuclear receptor DAX1 (NR0B1); 340,000 compounds, 0.99% hits; HEK293 Gal4-DAX1 luciferase reporter, luminescence; P51843; AID 504766; inhibition, % at 6.75 µM;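 active = inhibition above the mean over all tested compounds plus 3 SD, cut at about 4.2% in these data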;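 also: 0% = DAX1-transfected cells with DMSO and 100% = empty-vector control cells with DMSO; inhibition shows as a rise in luminescence from relieved DAX1 repression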
hcDAF12 agonist: activators of H. contortus DAF-12 nuclear receptor. HEK293 hcDAF-12 lit1-tk-luc reporter, luminescence; 0% DMSO, 100% Δ7-dafachronic acid. activation, % at 6.8 µM. 370,000 compounds, 1.4% hits. AID 652067;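 active = activation above the mean of all tested compounds plus 3 SD, cut at about 5.5% in these data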;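 also: 100% = response to 3 µM Δ7-dafachronic acid high control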
AHR act confirm: human AHR activation, confirmation; human cells, AHR-responsive luciferase reporter, luminescence; activation, % at 9 µM; shares compounds with AHR activator; 2,300 compounds, 87% hits; AID 2845; in the data active = activation above about 49%;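 also: HepG2 hepatoma cells carrying a DRE-driven firefly luciferase reporter; 0% = vehicle wells and 100% = reference agonist wells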
PXR counter: PXR activation, counter-screen for AHR activators; shares compounds with AHR activator; cell-based PXR reporter, luciferase luminescence; activation, % at 11.6 µM; 2,300 compounds, 88% hits; AID 434939; in the data active = activation above about 11%;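 also: human hepatoma DPX-2 cells expressing full-length human PXR; 0% = DMSO and 100% = reference agonist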
Active calls of the source: *. Hits are enriched below; roughly 5.7% of the tested compounds scored in any of these assays.

Screening Cc1c(=O)n(OCc2ccccc2F)c2ccccc2[n+]1[O-] returned DAX1 inh-1 -1, ssDAF12 agonist 0, hgDAF12 agonist 0, AHR activator 94*, DAX1 inh-2 0, hcDAF12 agonist 3, AHR act confirm 139* and PXR counter 26*.
For OCCNc1nc(-c2ccccc2)nc2c1oc1ccccc12 the results were DAX1 inh-1 -1, ssDAF12 agonist -1, hgDAF12 agonist 0, AHR activator 104*, DAX1 inh-2 0, hcDAF12 agonist 2, AHR act confirm 96* and PXR counter 26*.
Screening COc1ccc(CCNC(=O)CSc2nc(C)nc3sccc23)cc1OC returned DAX1 inh-1 -1, ssDAF12 agonist -1, hgDAF12 agonist 0, AHR activator 3, DAX1 inh-2 0 and hcDAF12 agonist -1.
CC(C)Cn1c(CCNC(=O)c2ccco2)nc2ccccc21 was read as DAX1 inh-1 0, ssDAF12 agonist -1, hgDAF12 agonist -3, AHR activator 1, DAX1 inh-2 1 and hcDAF12 agonist 2.
For Cc1onc(-c2ccccc2Cl)c1-c1nc(-c2ccccn2)no1 the results were DAX1 inh-1 -2, ssDAF12 agonist -1, hgDAF12 agonist 1, AHR activator 92*, DAX1 inh-2 -2, hcDAF12 agonist -1, AHR act confirm 70* and PXR counter 176*.
Screening CN(C)CCCN(C(=O)C1COc2ccccc2O1)c1nc2ccc(F)cc2s1 (stereo unspecified) returned DAX1 inh-1 0, ssDAF12 agonist -1, hgDAF12 agonist -3, AHR activator 0, DAX1 inh-2 0 and hcDAF12 agonist 2.
For CCOc1ccc(Nc2nc(-c3sc(N)nc3C)cs2)cc1 the results were DAX1 inh-1 0, ssDAF12 agonist 0, hgDAF12 agonist 2, AHR activator 114*, DAX1 inh-2 2, hcDAF12 agonist 3, AHR act confirm 112* and PXR counter 17*.
O=C(O)c1cccc([N+](=O)[O-])c1C(=O)Nc1cccc2ccccc12 was read as DAX1 inh-1 0, ssDAF12 agonist 0, hgDAF12 agonist 0, AHR activator 84*, DAX1 inh-2 0, hcDAF12 agonist 5, AHR act confirm 32 and PXR counter 1.
Screening Cc1cc(C)n(-c2nc3ccccc3nc2Nc2ccc(CC(=O)O)cc2)n1 returned DAX1 inh-1 -2, ssDAF12 agonist -1, hgDAF12 agonist 0, AHR activator 9, DAX1 inh-2 0 and hcDAF12 agonist 2.
Screening COc1ccc(C(CC(=O)Nc2ccccn2)N2Cc3ccccc3C2=O)cc1OC (stereo unspecified) returned DAX1 inh-1 0, ssDAF12 agonist -1, hgDAF12 agonist -3, AHR activator 0, DAX1 inh-2 0 and hcDAF12 agonist -1.
Screening CCCc1cc(=O)n2[nH]c(-c3ccc(Br)cc3)cc2n1 returned DAX1 inh-1 2, ssDAF12 agonist 1.1*, hgDAF12 agonist 6, AHR activator 104*, DAX1 inh-2 1, hcDAF12 agonist 5.6*, AHR act confirm 110* and PXR counter 47*.
`CCOc1ccc(/C=N/n2cc(-c3ccccc3)[nH]c2=S)cc1` gave DAX1 inh-1 -2, ssDAF12 agonist 0, hgDAF12 agonist 3, AHR activator 84*, DAX1 inh-2 1, hcDAF12 agonist 3 and AHR act confirm 108*.
Screening Cc1csc(NC(=O)c2cccc(C)c2C)n1 returned DAX1 inh-1 0, ssDAF12 agonist 0, hgDAF12 agonist 6, AHR activator -2, DAX1 inh-2 1 and hcDAF12 agonist 1.
Screening CN(C)/C=N/c1nc(-c2ccc3c(c2)OCO3)cs1 returned DAX1 inh-1 3, ssDAF12 agonist -1, hgDAF12 agonist 11*, AHR activator 81*, DAX1 inh-2 1, hcDAF12 agonist 2, AHR act confirm 69* and PXR counter 28*.
`COc1cc(-c2nnc(-c3cccs3)o2)cc(OC)c1OC` gave DAX1 inh-1 0, ssDAF12 agonist 0, hgDAF12 agonist -2, AHR activator 9, DAX1 inh-2 0 and hcDAF12 agonist -3.
For COc1ccc(/C=C/c2ccc3cccc(O)c3n2)c(OC)c1OC the results were DAX1 inh-1 -1, ssDAF12 agonist -1, hgDAF12 agonist -5, AHR activator -1, DAX1 inh-2 -4 and hcDAF12 agonist -2.
Screening Cn1ncc([N+](=O)[O-])c1C(=O)Nc1cccc(Cl)c1 returned DAX1 inh-1 0, ssDAF12 agonist -1, hgDAF12 agonist -2, AHR activator 99*, DAX1 inh-2 2, hcDAF12 agonist -1, AHR act confirm 107* and PXR counter 21*.
`COc1cccc(CNc2nc3cc(-c4cscc4C)sc3c(=O)n2C)c1` gave DAX1 inh-1 -3, ssDAF12 agonist -2, hgDAF12 agonist -5 and hcDAF12 agonist -3.
`Cn1cc(C(=O)Nc2ccc(Cl)cc2)c(C(F)(F)F)n1` gave DAX1 inh-1 0, ssDAF12 agonist -2, hgDAF12 agonist -5, AHR activator 107*, DAX1 inh-2 1, hcDAF12 agonist -1, AHR act confirm 101* and PXR counter 27*.
COc1ccccc1NS(=O)(=O)c1ccc(C)c(NC(=O)C2CCCO2)c1 (stereo unspecified) was read as DAX1 inh-1 0, ssDAF12 agonist -1, hgDAF12 agonist -2, AHR activator 0, DAX1 inh-2 0 and hcDAF12 agonist 1.
O=C(CCn1nc(-c2ccccc2)ccc1=O)N1CCN(c2ccccn2)CC1 was read as DAX1 inh-1 0, ssDAF12 agonist -2, hgDAF12 agonist -1, AHR activator 82*, DAX1 inh-2 0, hcDAF12 agonist 0, AHR act confirm 35 and PXR counter 9.
For O=C(NCCc1ccncc1)Nc1cccc(Cl)c1 the results were DAX1 inh-1 -1, ssDAF12 agonist -1, hgDAF12 agonist -1, AHR activator 90*, DAX1 inh-2 -1, hcDAF12 agonist -2, AHR act confirm 56* and PXR counter 17*.
Screening CCCC1(C(=O)OC)NC(c2ccc(OC)c(OC)c2)C2C(=O)N(c3cccc(C(C)=O)c3)C(=O)C21 (stereo unspecified) returned DAX1 inh-1 0, ssDAF12 agonist 0, hgDAF12 agonist -3, AHR activator -2, DAX1 inh-2 0 and hcDAF12 agonist -1.
For Brc1ccc(-c2noc(C3CCCCC3)n2)cc1 the results were DAX1 inh-1 0, ssDAF12 agonist 0, hgDAF12 agonist -1, AHR activator 3, DAX1 inh-2 0 and hcDAF12 agonist 0.
For CN(C)S(=O)(=O)c1cccc(NC(=O)c2ccc3c(c2)OCCO3)c1 the results were DAX1 inh-1 -2, ssDAF12 agonist 0, hgDAF12 agonist 3, AHR activator 102*, DAX1 inh-2 0, hcDAF12 agonist 0, AHR act confirm 92* and PXR counter 110*.
